Our source for the potency estimated from few doses values is article PMC11062922 (Nature Chemical Biology, 2023).

SMILES strings stand for the structures. Like-named read-outs stand apart in the source and are kept apart here.

Common to all, as to design: species or system human, MV4-11 + K-562 + COLO205 + SK-N-BE2 + OVCAR-8
For one assay, the system named is ACVR1. The note with it: read-out: apparent Kd, n = 1.
Another assay relates to BCR. The note with it: read-out: apparent Kd; compound concentrations: 100 nM and 1000 nM (sheet 'Samples'), CATDS: 0.114797180795753; n = 1.
Another assay deals with CDKL5. Particulars: read-out: apparent Kd; compound concentrations: 100 nM and 1000 nM (sheet 'Samples'), CATDS: 0.10101184649506401; n = 1.
In another assay the test system is CSNK2A1;CSNK2A3. The note with it: read-out: apparent Kd, compound concentrations: 100 nM and 1000 nM (sheet 'Samples'), n = 1.
The subject of a further assay is CSNK2A2. The note with it: read-out: apparent Kd; compound concentrations: 100 nM and 1000 nM (sheet 'Samples'), CATDS: 0.22568308322630501; n = 1.
For a further assay, the system named is GSK3A. The note with it: read-out: apparent Kd; compound concentrations: 100 nM and 1000 nM (sheet 'Samples'), CATDS: 0.157775642803201; n = 1.
A further assay concerns GSK3B. Particulars: read-out: apparent Kd; compound concentrations: 100 nM and 1000 nM (sheet 'Samples'), CATDS: 0.15091586406642499; n = 1.
The subject of another assay is ACVR1B. Particulars: read-out: apparent Kd; compound concentrations: 100 nM and 1000 nM (sheet 'Samples'), CATDS: 0.188759897575135; n = 1.
The next assay relates to DDR1. The note with it: read-out: apparent Kd; compound concentrations: 100 nM and 1000 nM (sheet 'Samples'), CATDS: 0.15549636172905901; n = 1.
The next assay has as its system JAK2. Particulars: read-out: apparent Kd; compound concentrations: 100 nM and 1000 nM (sheet 'Samples'), CATDS: 0.70328815445029103; n = 1.
Another assay concerns MAPK14. The note with it: read-out: apparent Kd, compound concentrations: 100 nM and 1000 nM (sheet 'Samples'), n = 1.
The next assay relates to NLK. The note with it: read-out: apparent Kd; compound concentrations: 100 nM and 1000 nM (sheet 'Samples'), CATDS: 0.152320021786015; n = 1.
Another assay has as its system ACVR2B. The note with it: read-out: apparent Kd, compound concentrations: 100 nM and 1000 nM (sheet 'Samples'), n = 1.
The test system of the next assay is CDK4. Particulars: read-out: apparent Kd; compound concentrations:100 nM and 1000 nM (sheet 'Samples'); n = 1.
A further assay deals with TP53RK. Particulars: read-out: apparent Kd; compound concentrations:100 nM and 1000 nM (sheet 'Samples'); n = 1.
In the next assay the test system is PI4KB. The note with it: read-out: apparent Kd; compound concentrations: 100 nM and 1000 nM (sheet 'Samples'), CATDS: 0.57979233132980301; n = 1.
For the next assay, the system named is ADCK1. The note with it: read-out: apparent Kd; compound concentrations: 100 nM and 1000 nM (sheet 'Samples'), CATDS: 9.92203055838001E-2; n = 1.
In the next assay the test system is AKT1. The note with it: read-out: apparent Kd; compound concentrations: 100 nM and 1000 nM (sheet 'Samples'), CATDS: 2.85422229355832E-2; n = 1.
Another assay deals with AKT2. The note with it: read-out: apparent Kd; compound concentrations: 100 nM and 1000 nM (sheet 'Samples'), CATDS: 2.77493450407107E-2; n = 1.
The test system of another assay is CDC42BPG. Particulars: read-out: apparent Kd; compound concentrations: 100 nM and 1000 nM (sheet 'Samples'), CATDS: 4.9906722196616002E-2; n = 1.
The test system of the next assay is CLK1. Particulars: read-out: apparent Kd; compound concentrations: 100 nM and 1000 nM (sheet 'Samples'), CATDS: 3.0057021324399399E-2; n = 1.
The next assay has as its system CLK4. Particulars: read-out: apparent Kd; compound concentrations: 100 nM and 1000 nM (sheet 'Samples'), CATDS: 3.6459308399585902E-2; n = 1.
Another assay has as its system CSNK1A1. The note with it: read-out: apparent Kd; compound concentrations: 100 nM and 1000 nM (sheet 'Samples'), CATDS: 2.8495259280969999E-2; n = 1.
The next assay deals with HSP90AA1. Particulars: read-out: apparent Kd; compound concentrations: 100 nM and 1000 nM (sheet 'Samples'), CATDS: 2.5840975218280202E-2; n = 1.
For a further assay, the system named is IARS. The note with it: read-out: apparent Kd; compound concentrations: 100 nM and 1000 nM (sheet 'Samples'), CATDS: 2.4824684596515999E-2; n = 1.
In another assay the test system is ILK. The note with it: read-out: apparent Kd; compound concentrations: 100 nM and 1000 nM (sheet 'Samples'), CATDS: 2.4595530906688499E-2; n = 1.
A further assay relates to LATS1. The note with it: read-out: apparent Kd; compound concentrations: 100 nM and 1000 nM (sheet 'Samples'), CATDS: 4.0745202540463502E-2; n = 1.
A further assay relates to MAPK11. The note with it: read-out: apparent Kd; compound concentrations: 100 nM and 1000 nM (sheet 'Samples'), CATDS: 3.2120600016528701E-2; n = 1.
For a further assay, the system named is MELK. Particulars: read-out: apparent Kd; compound concentrations: 100 nM and 1000 nM (sheet 'Samples'), CATDS: 2.8403307321335999E-2; n = 1.
The subject of a further assay is PKN1. The note with it: read-out: apparent Kd; compound concentrations: 100 nM and 1000 nM (sheet 'Samples'), CATDS: 3.7770198987071901E-2; n = 1.
In a further assay the test system is PKN2. Particulars: read-out: apparent Kd; compound concentrations: 100 nM and 1000 nM (sheet 'Samples'), CATDS: 2.64555223020508E-2; n = 1.
The next assay has as its system PRKACA. Particulars: read-out: apparent Kd; compound concentrations: 100 nM and 1000 nM (sheet 'Samples'), CATDS: 4.8150008864783198E-2; n = 1.
For the next assay, the system named is PRKACB. Particulars: read-out: apparent Kd; compound concentrations: 100 nM and 1000 nM (sheet 'Samples'), CATDS: 3.8489694396370601E-2; n = 1.
In a further assay the test system is PRKCA. Particulars: read-out: apparent Kd; compound concentrations: 100 nM and 1000 nM (sheet 'Samples'), CATDS: 2.8417130340745399E-2; n = 1.
The subject of the next assay is PRKCD. The note with it: read-out: apparent Kd; compound concentrations: 100 nM and 1000 nM (sheet 'Samples'), CATDS: 2.7001587668499999E-2; n = 1.
In a further assay the test system is PRKG1. Particulars: read-out: apparent Kd; compound concentrations: 100 nM and 1000 nM (sheet 'Samples'), CATDS: 5.7321528324025303E-2; n = 1.
The test system of another assay is PYGL. The note with it: read-out: apparent Kd; compound concentrations: 100 nM and 1000 nM (sheet 'Samples'), CATDS: 2.4948391152713498E-2; n = 1.
The next assay has as its system RIOK2. Particulars: read-out: apparent Kd; compound concentrations: 100 nM and 1000 nM (sheet 'Samples'), CATDS: 4.2618907121449799E-2; n = 1.
The next assay concerns ROCK1. Particulars: read-out: apparent Kd; compound concentrations: 100 nM and 1000 nM (sheet 'Samples'), CATDS: 5.0643849743389702E-2; n = 1.
The next assay has as its system ROCK2. The note with it: read-out: apparent Kd; compound concentrations: 100 nM and 1000 nM (sheet 'Samples'), CATDS: 5.2344501044754001E-2; n = 1.
The test system of a further assay is RPS6KB1. The note with it: read-out: apparent Kd; compound concentrations: 100 nM and 1000 nM (sheet 'Samples'), CATDS: 2.7290145261830101E-2; n = 1.
In a further assay the test system is SYK. Particulars: read-out: apparent Kd; compound concentrations: 100 nM and 1000 nM (sheet 'Samples'), CATDS: 2.51844401612667E-2; n = 1.
The subject of a further assay is T1, T10.
T1 construct: gene NAT10
The note with it: read-out: apparent Kd; compound concentrations: 100 nM and 1000 nM (sheet 'Samples'), CATDS: 2.6247989636004901E-2; n = 1.

With `COc1cccc(-n2ncc3c(N/N=C/c4ccc(S(C)(=O)=O)cc4)ncnc32)c1` [GW811168X], the potency estimated from few doses in the assay on ACVR1 (compound concentrations: 100 nM and 1000 nM (sheet 'Samples'), CATDS: 0.17536774799610499) is 555 nM; in the assay with BCR, 1420 nM; in the assay on CDKL5 it was 2130 nM; in the assay with CSNK2A1;CSNK2A3 (CATDS: 0.137145274912611) it was 907 nM; in the assay with CSNK2A2, 365 nM; in the assay with GSK3A it was 677 nM. In addition, in the assay on GSK3B, the potency estimated from few doses was 740 nM.
With `COc1ccc(-c2nn3ncccc3c2-c2ccnc(Nc3ccc(F)c(F)c3)n2)cc1` [GW827396X], the potency estimated from few doses was 1020 nM in the assay with ACVR1B; 1770 nM in the assay with DDR1; 73 nM with JAK2; 1010 nM with MAPK14 (CATDS: 0.189242383322658); 1900 nM in the assay on NLK.
Turning to `Cc1ccc(Nc2ccnc(Nc3ccc(C)c(F)c3)n2)cc1O.Cl` [GW582868A], the potency estimated from few doses in the assay on ACVR2B (CATDS: 1) was 664 nM.
With `CN1C(=O)[C@@H](NC(=O)c2cc(Cc3ccccc3)on2)COc2ccccc21` [GSK481], the potency estimated from few doses is 1270 nM in the assay with ACVR1 (compound concentrations:100 nM and 1000 nM (sheet 'Samples')); 1980 nM in the assay on CDK4; 2040 nM in the assay on TP53RK.
Consider `CNc1ncnc2[nH]ncc12` [SKF-18355], for which the potency estimated from few doses with ACVR2B (CATDS: 0.43951319986121201) was 1910 nM; in the assay with PI4KB, 1080 nM.
With `CN(C)CCNS(=O)(=O)c1ccc(-c2ccnc3[nH]ccc23)cc1` [GSK977620A], the potency estimated from few doses was 145 nM with ADCK1; 1480 nM with AKT1; 1600 nM in the assay with AKT2; 449 nM in the assay with CDC42BPG; 1300 nM in the assay on CLK1; 827 nM with CLK4. For the same compound, the potency estimated from few doses is 1490 nM with CSNK1A1; 1990 nM in the assay on CSNK2A1;CSNK2A3 (CATDS: 2.5783405582401799E-2); 1980 nM in the assay on HSP90AA1; 2250 nM in the assay with IARS; 2330 nM in the assay with ILK; 658 nM in the assay on LATS1. The potency estimated from few doses in the assay on MAPK11 is 1100 nM; in the assay on MAPK14 (CATDS: 2.84299118528781E-2), 1500 nM; in the assay with MELK, 1500 nM; in the assay on PKN1, 768 nM; in the assay with PKN2, 1840 nM; in the assay on PRKACA, 479 nM. Moreover, the potency estimated from few doses in the assay with PRKACB was 738 nM; with PRKCA, 1500 nM; with PRKCD, 1730 nM; with PRKG1, 352 nM; in the assay on PYGL it was 2220 nM; with RIOK2, 602 nM. Further, the potency estimated from few doses in the assay on ROCK1 was 437 nM; in the assay on ROCK2 it was 412 nM; in the assay with RPS6KB1, 1680 nM; with SYK, 2150 nM; in the assay with T10, 1890 nM.
